The values below come from PubChem BioAssay AID1903 (Southern Research Specialized Biocontainment Screening …, 2009).

Screen size: about 310,000 compounds; about 1,200 (0.39%) were called active. Only a sample is shown. Results with a measured potency or affinity are listed apart. Values without a mark were called inactive. The rule behind the calls is not given here.

For the assay, the target named is Large T antigen (Simian virus 40) (UniProt P03070). Nature of the assay: TAg ATPase/helicase activity blockers – biochemical (AID 1903). To be noted: SV40 large T antigen ATPase/helicase inhibition assay; at 20 µM; active compounds read high.
Sequence of Large T antigen (Simian virus 40) (P03070 whole entry, looked up): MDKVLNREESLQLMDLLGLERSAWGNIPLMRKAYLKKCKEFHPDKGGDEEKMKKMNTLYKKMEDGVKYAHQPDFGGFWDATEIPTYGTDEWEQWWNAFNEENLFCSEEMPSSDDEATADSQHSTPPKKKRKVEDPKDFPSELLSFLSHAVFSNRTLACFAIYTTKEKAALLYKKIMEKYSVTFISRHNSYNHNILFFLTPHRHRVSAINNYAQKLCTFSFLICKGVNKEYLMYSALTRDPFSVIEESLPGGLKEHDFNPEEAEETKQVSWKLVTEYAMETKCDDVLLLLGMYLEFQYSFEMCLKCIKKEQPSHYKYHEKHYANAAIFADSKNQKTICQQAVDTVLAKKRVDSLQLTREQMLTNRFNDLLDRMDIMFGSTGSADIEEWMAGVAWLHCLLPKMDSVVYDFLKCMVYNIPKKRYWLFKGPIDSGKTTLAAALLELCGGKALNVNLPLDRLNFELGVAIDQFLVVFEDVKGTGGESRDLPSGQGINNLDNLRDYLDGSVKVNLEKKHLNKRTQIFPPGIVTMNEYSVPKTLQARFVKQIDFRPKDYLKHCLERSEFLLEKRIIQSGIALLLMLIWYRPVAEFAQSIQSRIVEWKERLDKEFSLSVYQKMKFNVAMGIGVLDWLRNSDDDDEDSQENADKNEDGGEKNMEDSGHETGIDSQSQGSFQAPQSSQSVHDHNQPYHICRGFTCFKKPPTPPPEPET
Take `CCCCNC(=O)OCCNC(=O)NC`: the inhibition is 7.67%.
For the molecule `COc1ccc(N2CCN(C(=S)Nc3cc(C)ccc3C)CC2)cc1`, the inhibition was 3.41%.
Then `COc1ccc(NC(=S)NCC2CCN(c3ccc(OC)cc3)C2)cc1` (configuration not stated), with 36.1%.
Then `COc1ccc(N2CCC(CNC(=S)Nc3cc(C)cc(C)c3)C2)cc1` (configuration not stated), with 28.6%.
Then `COc1ccc(N2CCC(CNC(=S)Nc3cc(C)ccc3C)C2)cc1` (configuration not stated), with 36.6%.
Consider `COc1ccc(N2CCN(CC(=O)Nc3c(C)cc(C)cc3C)CC2)cc1`, for which the inhibition is 24%.
Then `COc1ccc(N2CCC(CNC(=S)Nc3cccc(C)c3)C2)cc1` (configuration not stated), with 21.4%.
Then `Nc1nnnn1CC(=O)N/N=C/C=C/c1ccccc1`, with 13.8%; and `CC(C)N=C(Nc1ccccc1)c1cccnc1`, with -1.87%.
As to `Cc1snc(SCc2ccc(F)cc2)c1C#N`, the inhibition was 10.8%.
The same measure for `COc1ccc(NC(=O)c2ccc(-n3cnnn3)cc2)c([N+](=O)[O-])c1`: -1.81%; for `O=C1CSC(=S)N1c1cccc(Br)c1`: 9.66%.
Then `O=c1c2c([N+](=O)[O-])cc([N+](=O)[O-])cc2nc2ccccn12`, with 9.53%; and `O=C1c2c([N+](=O)[O-])cc([N+](=O)[O-])cc2S(=O)N1Cc1ccccc1` (configuration not stated), with 11.3%; and `CC1CCCC(C)N1C(=O)COC(=O)c1ccc2c(c1)OCO2` (configuration not stated), with -2.3%.
Then `Cc1ccc(S(=O)(=O)N2CCN(C(=O)COC(=O)CCOc3cc(C)ccc3C)CC2)cc1`, with 7.19%.
As for `COc1ccccc1OCC(=O)N1CCNC1=O`, the inhibition is 12%.
Then `O=Cc1ccc2c(c1)CCN2Cc1ccccc1`, with 3.42%.
The same measure for `O=C1NC(=S)N/C1=C/c1ccc2c(c1)OCO2`: 11.6%; for `O=C(O)c1cccc(S(=O)(=O)Nc2ccc3c(c2)OCO3)c1`: 15.8%; for `O=C(O)c1cccc(S(=O)(=O)Nc2ccc3[nH]c(=O)[nH]c3c2)c1`: -8.06%.
The same measure for `O=C(O)c1cc(NS(=O)(=O)c2ccc3ccccc3c2)ccc1O`: 25.9%; for `CC(=O)c1c(C)oc2ccc(NS(=O)(=O)c3ccc(O)c(C(=O)O)c3)cc12`: 20.5%.
As for `C=CCN(c1ccccc1)S(=O)(=O)c1cccc(C(=O)NNC(=O)c2ccccc2O)c1`, the inhibition is 7.21%.
Then `CC(C)c1nc(SCC(=O)Nc2ccc3c(c2)OCCO3)c2c(=O)n(C)c(=O)n(C)c2n1`, with 3.08%; and `Cc1c(NC(=O)/C(C#N)=C/c2ccc(-c3cc(Cl)ccc3Cl)o2)c(=O)n(-c2ccccc2)n1C`, with 0.645%.
In the case of `C/C(=N\Nc1nc(N)cc(Cl)n1)c1ccc(F)cc1`, the inhibition was 1.42%.
Then `CSc1cccc(CNC(=O)C2CCC(=O)N(CCc3ccccn3)C2)c1` (configuration not stated), with 25.2%; and `Cc1ccc(-c2ccc(=O)n(CC(=O)NCCN3C(C)CCCC3C)n2)cc1` (configuration not stated), with 0.56%.
The same measure for `COc1ccccc1N(CC(=O)NCc1ccccc1C)S(=O)(=O)c1ccc(C)cc1`: 2.07%; for `Cc1ccc2c(c1)/C(=C/c1ccco1)C(=O)N2`: -3.2%; for `O=C1Nc2ccccc2Nc2ncccc21`: -0.98%.
With `COc1cc(C(=O)O)c2c(c1C)OC(=O)c1c(C)cc(O)c(C=O)c1O2`, the inhibition is 5.23%.
Then `COc1cc(C)c2c(c1C=O)Oc1c(c(C)c(O)c3c1C(O)OC3=O)OC2=O` (configuration not stated), with 20%; and `Cc1ccccc1NC(=O)NC1(C(=O)N2CCN(C)CC2)CCCCC1`, with 8.19%.
As for `COc1cc(OC)cc(C(=O)N/N=C/c2ccc(OC)c(COc3ccc(F)cc3)c2)c1`, the inhibition was -6.49%.
The same measure for `Cc1ccc(-c2nnc(Nc3cccc(O)c3)c3ccccc23)cc1S(=O)(=O)NCCO`: 34.4%; for `CC(=O)Nc1ccc(Nc2nnc(-c3ccc(C)c(S(=O)(=O)NCCO)c3)c3ccccc23)cc1`: 10.9%; for `Cc1cnc(NCCc2ccccc2)s1`: 7.89%.
Then `O=C(CSc1nncc2ccccc12)Nc1cccc(C(=O)O)c1`, with 27.1%; and `CN(CC(=O)Nc1ccc(F)cc1)C(=O)COc1ccc([N+](=O)[O-])cc1Cl`, with 0.38%; and `C[C@@H]1O[C@@H](O[C@H]2[C@H](Oc3cc(O)c4c(c3)O[C@H](c3ccc(O)cc3)CC4=O)O[C@H](CO)[C@@H](O)[C@@H]2O)[C@H](O)[C@H](O)[C@H]1O`, with 25.7%.
Then `C[C@@H]1O[C@@H](O[C@H]2[C@H](Oc3cc(O)c4c(c3)OC(c3ccc(O)cc3)CC4=O)O[C@H](CO)[C@@H](O)[C@@H]2O)[C@H](O)[C@H](O)[C@H]1O` (some centres not stated), with 34%; and `CC(C)Oc1ccc(CN2CCCC(CO)(Cc3ccc(F)cc3)C2)cc1` (configuration not stated), with 6.25%; and `Cc1nn(-c2ccccc2)c2sc(C(=O)NCCN3CCOCC3)cc12`, with 16.1%.
On to `O=C1NN(c2cccc(Br)c2)C(=O)/C1=C\c1ccc(N2CCOCC2)cc1`, for which the inhibition was 8.36%.
Then `O=C1NN(c2cccc(Br)c2)C(=O)/C1=C\c1ccccc1`, with 26.7%.
The same measure for `O=C(NCc1ccccc1)C1CC(=O)N(c2ccc(OCC(=O)N3CCCC3)cc2)C1` (configuration not stated): 5.81%; for `COc1ccccc1N(CC(=O)NCc1ccco1)S(C)(=O)=O`: 15.8%.
The same measure for `O=C(O)c1cccc(Nc2cc(Cl)c3nonc3c2[N+](=O)[O-])c1`: 20.1%; for `O=C(O)c1cccc(Nc2ccc3nonc3c2[N+](=O)[O-])c1`: 10.9%.
Regarding `O=C(O)c1ccccc1Nc1cc(Cl)c2nonc2c1[N+](=O)[O-]`, the inhibition was 33.3%.
Take `O=[N+]([O-])c1c(Nc2ccccc2O)cc(Cl)c2nonc12`: the inhibition is 29.4%.
Then `Cc1c(Nc2cc(Cl)c3nonc3c2[N+](=O)[O-])c(=O)n(-c2ccccc2)n1C`, with 26.5%.
Take `O=[N+]([O-])c1c(Nc2ccccn2)cc(Cl)c2nonc12`: the inhibition was 27.4%.
As to `CN(C)c1cc(Nc2cccc(O)c2)c([N+](=O)[O-])c2nonc12`, the inhibition was 16.9%.
The same measure for `CN(C)c1cc(Nc2ccc(O)cc2)c([N+](=O)[O-])c2nonc12`: 14.7%.
